From PubChem BioAssay (NCATS)
For some of these results: Entries with a potency or affinity are not part of this list. The source made the active and inactive calls. For most assays here, calls come from the whole dose curve.

What was measured:
[1] = Ebola virus entry assay, blue channel fluorescence
[2] = Ebola virus entry assay, green fluorescence channel
[3] = Ebola virus entry assay, ratio channel readout
[4] = Ebola virus entry assay, blue channel fluorescence; remark: listed apart in the source

Measured: outcome

CC(CCc1ccc(O)cc1)NCCc1ccc(O)c(O)c1 (centres undefined)
inactive: [1] | [2] | [3]

Nc1ccc(S(=O)(=O)c2ccc(N)cc2)cc1
inactive: all assays above

NC(=O)CC[C@@H]1NC(=O)[C@H](Cc2ccccc2)NC(=O)[C@H](Cc2ccc(O)cc2)NC(=O)CCSSC[C@@H](C(=O)N2CCC[C@H]2C(=O)N[C@@H](CCCN=C(N)N)C(=O)NCC(N)=O)NC(=O)[C@H](CC(N)=O)NC1=O
inactive: [1] | [2] | [3]

Nc1nc(=O)n([C@@H]2CS[C@H](CO)O2)cc1F
inactive: [1] | [2] | [3]

COc1cc(NS(C)(=O)=O)ccc1Nc1c2ccccc2nc2ccccc12
inactive: [1] | [2] | [3]

C[C@]12C=CC(=O)N[C@@H]1CC[C@@H]1[C@@H]2CC[C@]2(C)[C@@H](C(=O)Nc3cc(C(F)(F)F)ccc3C(F)(F)F)CC[C@@H]12
inactive: [1] | [2] | [3]

CC(C)(O/N=C(\C(=O)N[C@@H]1C(=O)N2C(C(=O)[O-])=C(C[n+]3ccccc3)CS[C@H]12)c1csc(N)n1)C(=O)O
inactive: [1] | [2] | [3]

CCC(=O)NCCC1CCc2ccc3c(c21)CCO3 (centres undefined)
inactive: [1] | [2] | [3]

CN1C(=O)OC(C)(C)C1=O
inactive: [1] | [2] | [3]

CNC(C)[C@@H]1CC[C@@H](N)[C@@H](O[C@H]2[C@H](O)[C@@H](O[C@H]3OC[C@](C)(O)[C@H](NC)[C@H]3O)[C@H](N)C[C@@H]2N)O1 (some centres undefined)
inactive: [1] | [2] | [3]

CCOC(=O)CCC(=O)O[C@H]1[C@H](O[C@@H]2[C@@H](C)[C@H](O[C@H]3C[C@@](C)(OC)[C@@H](O)[C@H](C)O3)[C@@H](C)C(=O)O[C@H](CC)[C@@](C)(O)[C@H](O)[C@@H](C)C(=O)[C@H](C)C[C@@]2(C)O)O[C@H](C)C[C@@H]1N(C)C
inactive: [1] | [2] | [3]
